Assay results reported in PubChem BioAssay AID651725 (National Center for Advancing Translational Sciences (NCATS), 2012).
The campaign covered roughly 360,000 compounds. About 2,000 (0.56%) were called active. Another 2% or so got no clear call; they are omitted. The list comes from a sample in which actives are over-represented; it also holds similar structures and randomly drawn compounds. Values without a mark were called inactive. No stated cut-off is given here; in the data, active means activity change below about -65%; inconclusive means mostly about -30% to -63%; inactive means weaker than that.

molecular target: Homeobox protein SIX1 (Homo sapiens) + Protein phosphatase EYA2 (Homo sapiens) (UniProt Q15475+O00167); assay: qHTS Assay for Inhibitors of the Six1/Eya2 Interaction; settings: AlphaScreen GST-Six1/His-Eya2 binding, biochemical; hits give low values
Procedure, shortened: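 AlphaScreen with GST-Six1 and His-Eya2 (5X mix: 250 nM and 500 nM), glutathione donor and nickel acceptor beads; buffer 50 mM Tris pH 8.0, 300 mM NaCl, 1 mM TCEP; 1 h at 37 C in the dark.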
On the % scale 0 is the no-effect control and ±100 the full control effect.

Sequence of Homeobox protein SIX1 (Homo sapiens) + Protein phosphatase EYA2 (Homo sapiens) (O00167 whole entry, looked up): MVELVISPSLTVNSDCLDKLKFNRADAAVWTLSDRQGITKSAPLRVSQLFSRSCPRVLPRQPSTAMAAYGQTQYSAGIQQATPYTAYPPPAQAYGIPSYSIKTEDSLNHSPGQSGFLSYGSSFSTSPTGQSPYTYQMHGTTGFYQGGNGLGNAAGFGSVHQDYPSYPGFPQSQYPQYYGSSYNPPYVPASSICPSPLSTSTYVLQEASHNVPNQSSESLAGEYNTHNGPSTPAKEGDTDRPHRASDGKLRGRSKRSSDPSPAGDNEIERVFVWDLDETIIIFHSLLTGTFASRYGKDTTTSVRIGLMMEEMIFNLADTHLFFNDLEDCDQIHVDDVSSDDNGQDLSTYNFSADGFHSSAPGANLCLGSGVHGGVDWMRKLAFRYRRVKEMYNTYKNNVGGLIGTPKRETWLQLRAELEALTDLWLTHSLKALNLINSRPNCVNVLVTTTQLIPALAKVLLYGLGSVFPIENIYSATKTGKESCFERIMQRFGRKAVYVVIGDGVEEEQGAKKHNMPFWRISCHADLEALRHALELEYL
Sequence of Homeobox protein SIX1 (Homo sapiens) + Protein phosphatase EYA2 (Homo sapiens) (Q15475 whole entry, looked up): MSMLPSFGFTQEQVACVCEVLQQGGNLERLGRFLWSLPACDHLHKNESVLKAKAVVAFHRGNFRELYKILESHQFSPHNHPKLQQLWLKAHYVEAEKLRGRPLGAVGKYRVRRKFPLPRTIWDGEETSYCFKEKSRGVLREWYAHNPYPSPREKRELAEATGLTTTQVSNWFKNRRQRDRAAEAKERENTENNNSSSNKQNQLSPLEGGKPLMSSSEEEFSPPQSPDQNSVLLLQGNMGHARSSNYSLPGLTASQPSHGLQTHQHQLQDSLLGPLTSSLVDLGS

Compared with `O=C(CNC(=O)c1cccnc1)N/N=C/c1cc(Br)c(O)c(Br)c1`, `Cc1cccc(NS(=O)(=O)c2ccc(C)c(C(=O)NCc3cccnc3)c2)c1` is higher in activity change: -6.06% for the first, -0.175% for the second.

First: Cc1ccc(S(=O)(=O)N(CC(=O)N/N=C/c2ccc(F)cc2)c2cccc3cccnc23)cc1
Second: COc1cccc(CNC(=O)C2CCN(S(=O)(=O)c3cccc4cccnc34)CC2)c1
The activity change of the first is higher: -0.495% for the first, -4.19% for the second.

Compared with `C[C@H]1CN([C@@H](C)CO)C(=O)CCCn2nncc2CO[C@@H]1CN(C)Cc1ccc(Oc2ccccc2)cc1`, `CCOc1ccc(CCN2C(=O)C(=O)N([C@@H](CC(C)C)CN3CCC[C@H]3CN3C(=O)C(=O)NC[C@@H]3Cc3ccccc3)C[C@@H]2CC(C)C)cc1` is lower in activity change: 13.9% for the first, -1.05% for the second.

First: CNc1ccc(NC(C)=O)cc1[N+](=O)[O-]
Second: CC(C)(C)C(=O)NCCCNc1ccc([N+](=O)[O-])cc1
The activity change of the first is higher: -0.656% for the first, -1.69% for the second.

Compared with `Cc1cc([N+](=O)[O-])c(=O)[nH]c1C`, `Cc1cc([N+](=O)[O-])c(N2CCC[C@@H]2C(=O)O)c([N+](=O)[O-])c1` is higher in activity change: 4.44% for the first, 7.42% for the second.

Compared with `Nc1nnnn1/N=C/c1cccs1`, `Nc1nnnn1/N=C/c1cccc(Br)c1` is lower in activity change: 2.77% for the first, -1.52% for the second.

`COC(=O)[C@@]12C[C@@H](CC(=O)N3CCCCC3)C(=O)N(Cc3ccc4c(c3)OCO4)C1=CCC(C)(C)C2` and `COC(=O)[C@@]12C[C@@H](CC(=O)N3CCC(c4ccccc4)CC3)C(=O)N(Cc3ccccc3)C1=CCC(C)(C)C2` are the same in activity change: -15.9% for the first, -15.9% for the second.

Going from `C=CCOCCN(C)C1=NS(=O)(=O)c2ccccc21` to `COc1ccc(C(C)(C)C)cc1NC(=O)CN(C)C1=NS(=O)(=O)c2ccccc21`, the activity change rises from -3.42% to 4.86%.

First: CC1CN(C(=O)c2cccc(NS(=O)(=O)c3ccc(Br)cc3)c2)CC(C)O1 (configuration not stated)
Second: COc1ccc(S(=O)(=O)N[C@@H]2C=C[C@@H](CC(=O)N3CCc4ccccc4C3)O[C@@H]2CO)cc1
The activity change of the first is higher: -2.46% for the first, -3.17% for the second.

Compared with `C[C@H](NC(=O)[C@@H]1CCCN1C(=O)[C@@H]1CCCN1C(=O)c1ccccc1)c1ccccc1`, `O=C(C(=O)N1CCC(c2ccccc2)CC1)c1ccccc1` is lower in activity change: 0.523% for the first, -2.34% for the second.

Compared with `CC1CN(S(=O)(=O)c2cccc(C(F)(F)F)c2)CN1C(=O)N1CCOCC1` (configuration not stated), `CC1(C(=O)NCc2ccccc2)CSCC(=O)N1CCCN1CCOCC1` (configuration not stated) is lower in activity change: -0.306% for the first, -1.18% for the second.

Going from `Cn1c(SCC(=O)Nc2ccc(Cl)cc2)nc(O)cc1=O` to `Cc1cc(OCc2ccc(C(=O)Nc3ccc(C(=O)O)cc3)o2)ccc1Cl`, the activity change falls from 7.12% to -9.21%.

Compared with `CC1(C(=O)NCc2ccccc2)CN(S(C)(=O)=O)CC(=O)N1CC(F)(F)F` (configuration not stated), `CC(C)CN1C(=O)CN(S(C)(=O)=O)CC1(C)C(=O)NCc1ccccc1` (configuration not stated) is higher in activity change: 2.8% for the first, 5.67% for the second.

First: CN1C(c2ccc(F)cc2)=CS/C1=C(/C#N)c1nnc2n1-c1ccccc1SC2
Second: CC(C)(C)C(=O)c1c(N)[nH]c(C(=O)c2ccccc2)c1-c1ccc(F)cc1
The activity change of the first is lower: -14.2% for the first, -8.67% for the second.

Going from `COC(=O)C1(C(=O)OC)C[C@H](c2ccccc2)N(Cc2ccccc2OC)[C@@H]1c1ccccc1` to `O=C(CN1CCN(Cc2ccccc2)CC1)NC(c1ccccc1)c1ccccc1`, the activity change falls from 1.28% to -3.09%.

Compared with `CCC(C(=O)NCc1ccccc1)n1c(Cc2cc(F)cc(F)c2)nc2ccccc21` (configuration not stated), `CCCCCNC(=O)C(c1ccc(OC)cc1)n1c(=O)c(-c2ccccc2)nc2ccccc21` (configuration not stated) is higher in activity change: -0.68% for the first, 5.06% for the second.

Compared with `COc1ccc(N2c3ccccc3CN(Cc3ccccc3)[C@@H](C)[C@H]2Cc2ccc(-c3ccccc3)cc2)cc1`, `O=C1NC[C@H](CCCCN2C[C@H](Cc3ccccc3)N(Cc3ccccc3)C(=O)C2=O)N(CCc2ccc(O)cc2)C1=O` is higher in activity change: -12.3% for the first, -1.72% for the second.

First: CC(=O)c1cc(CN2CCC(n3nccc3NC(=O)c3ccccc3Cl)CC2)cs1
Second: COc1cc(CC(=O)N2CCC(n3nccc3NC(=O)C3CC3)CC2)cc(OC)c1OC
The activity change of the first is lower: -1.64% for the first, -0.446% for the second.

Compared with `Cc1ccc(-c2c(N)nc3ncccn23)cc1`, `Cc1ccc(-c2nc3c(Cl)cc(C(F)(F)F)cn3c2Cc2cccc(Cl)c2)cc1` is higher in activity change: -9.22% for the first, 1.53% for the second.

Compared with `CC(=O)N1Cc2cc(C(=O)NCc3cccc(F)c3)nc(-c3cccc(C4=CCCCC4)c3)c2[C@H]1CCO`, `Cc1c(NS(=O)(=O)c2ccc(NC3CCCC3)c([N+](=O)[O-])c2)c(=O)n(-c2ccccc2)n1C` is lower in activity change: 0.697% for the first, -0.483% for the second.

First: O=S1(=O)CCN(Cc2ccccc2)CC1
Second: Clc1ccc(-c2nc3ccccn3c2CN2CCSCC2)cc1
The activity change of the first is higher: -0.459% for the first, -7.53% for the second.

Compared with `Cc1nc(CN(C)C(=O)CC2C(=O)NCCN2Cc2ccc(F)cc2)cs1` (configuration not stated), `CCOc1ccc(CN2CCN(Cc3ccon3)CC2CCO)cc1` (configuration not stated) is lower in activity change: 6.54% for the first, 5.89% for the second.

Going from `O=C1CCC/C(=N\NC(=O)NC2CCCCC2)C1` to `O=C(Nc1ccccc1F)C1C2C=CC3(O2)C1C(=O)N(c1cccnc1)C3C(=O)NC1CCCCC1` (configuration not stated), the activity change falls from 4.54% to 4.1%.

Compared with `CCN(CC)C(=O)CSc1nc2ccccc2o1`, `CC(C)(C)C(=O)CSc1nc2ccccc2o1` is higher in activity change: 6.18% for the first, 10% for the second.

Going from `O=C(CSc1nc2ccccc2o1)N1CCN(c2ccccc2)CC1` to `O=C(C(NS(=O)(=O)c1cccc2nsnc12)c1ccccc1)N1CCN(c2ccccc2)CC1` (configuration not stated), the activity change falls from 0.782% to -0.046%.

First: CCC(NC(=O)c1ccccc1NC(=O)c1ccccc1)C(=O)NNC(=O)CSc1nc2ccccc2o1 (configuration not stated)
Second: O=C(COc1ccccc1)Nc1nonc1NC(=O)COc1ccccc1
The activity change of the first is lower: -24.4% for the first, -6.13% for the second.

Going from `COc1ccc(C(O)C(O)(C(=O)OC(C)C)c2ccc(C)cc2)cc1` (configuration not stated) to `COc1ccccc1NC(=O)COC(=O)COc1ccccc1F`, the activity change falls from 10.6% to 6.13%.

Going from `Cc1ccc2cc(C#N)c(NCCNC(=S)NCCCN3CCOCC3)nc2c1` to `CCCNC(=O)c1cc(C2CCCCN2S(=O)(=O)c2cn(C)cn2)on1` (configuration not stated), the activity change rises from -1.85% to 0.952%.

Compared with `C/C(=N\Nc1cccc(C(=O)O)c1)c1ccc2c(c1)Nc1ccccc1S2`, `C=CCOc1ccccc1/C=N/NC(=O)Cc1ccccc1` is higher in activity change: -18.9% for the first, -1.77% for the second.

First: NN=C(NN=Cc1ccccc1)c1ccccc1
Second: Cc1ccc2c(c1)c1ncnc(N3CCc4ccccc4C3)c1n2C
The activity change of the first is higher: 15.8% for the first, -7.75% for the second.

First: CN1CCN(C(=O)c2ccc(NC(=O)c3ccc(Br)o3)cc2)CC1
Second: Cc1cc(NC(=O)[C@H](C)NC(=O)c2ccco2)ccc1Br
The activity change of the first is higher: 1.67% for the first, 0.811% for the second.

First: Cc1cc(OCCOc2cccc3cccnc23)c(C)cc1Cl
Second: CSCCC(NC(=O)c1ccco1)C(=O)Nc1cc(C)ccn1 (configuration not stated)
The activity change of the first is lower: -4.24% for the first, -1.3% for the second.

First: CCOc1ccc(N2C(=O)CSC2=NC#N)cc1
Second: CC1CCCCC1NC(=O)COc1ccc(C#N)cc1 (configuration not stated)
The activity change of the first is higher: 2.91% for the first, -10.9% for the second.

First: COc1cc(N2C(=O)CSC2=S)cc(OC)c1OC
Second: CC1CCN(S(=O)(=O)c2nnc(NC(=O)COc3ccccc3F)s2)CC1
The activity change of the first is lower: -9.23% for the first, 3.54% for the second.

Going from `CCOC(=O)[C@]12CCCC=C1N(CCC1=CCCCC1)C(=O)[C@H](CC(=O)N1CCSCC1)C2` to `CCOC(=O)[C@]12CCCC=C1N(CCC1=CCCCC1)C(=O)[C@H](CC(=O)N1CCN(C(=O)c3ccco3)CC1)C2`, the activity change rises from -5.61% to -5.37%.

Going from `Cn1cnc(S(=O)(=O)N2C[C@@H](O)COC[C@@H]3O[C@H](CC(=O)NC4CCC4)CC[C@H]32)c1` to `O=C(NCCN1C(=O)C2C3C=CC(C3)C2C1=O)Nc1ccccn1` (configuration not stated), the activity change rises from -0.831% to 2.02%.

Going from `O=C(CCN1C(=O)C2C3C=CC(C3)C2C1=O)Nc1ccccc1F` (configuration not stated) to `O=C1Nc2ccccc2-n2nnnc2C1N1CCN(c2cccc(C(F)(F)F)n2)CC1` (configuration not stated), the activity change falls from 2.72% to 0.68%.

In the case of `O=C(CSc1cccc2cccnc12)N/N=C/c1cccnc1`, the activity change is reported as -80.7% (active).
For `CNc1[nH]ncc1[N+](=O)[O-]`, the activity change was -66.5% (active).
In the case of `Nc1nnnn1/N=C/c1cc([N+](=O)[O-])ccc1O`, the activity change is reported as -65.9% (active).
In the case of `COc1ccc(/C=N/N(C)C2=NS(=O)(=O)c3ccccc32)cc1OC`, the activity change is reported as -67.9% (active).
In the case of `Oc1ccc2ccccc2c1N=Nc1nccs1`, the activity change is reported as -81.4% (active).
With `Oc1ccc(N=Nc2nccs2)c(O)c1` the activity change was -77.5% (active).
In the case of `O=C1c2ccccc2C(=O)c2c1cccc2N1CCN(Cc2ccccc2)CC1`, the activity change is reported as -88.9% (active).
In the case of `Cc1ccc(/C=N/NC(=O)CSc2nc3ccccc3o2)cc1`, the activity change is reported as -87.1% (active).
`O=C(CSc1nc2ccccc2o1)N/N=C/c1ccccc1C(=O)O` was tested, and the activity change was -67.9% (active).
In the case of `Nc1ccc2nc3c(=O)[nH]c(=S)[nH]c3nc2c1`, the activity change is reported as -79.3% (active).
In the case of `O=C(N/N=C/c1ccccc1O)/C(=C/c1ccccc1)CCO`, the activity change is reported as -80.4% (active).
With `CC(=O)/C(=N\Nc1ccc(Cl)cc1Cl)Sc1cccc2cccnc12` the activity change was -91.1% (active).
With `CCOc1cccc(/C=N/N2C(=O)CSC2=S)c1O` the activity change was -92.8% (active).
`N#Cc1ccc(OCC(=O)Nc2nc(-c3ccccn3)cs2)cc1` was tested, and the activity change was -90% (active).
For `O=C(COc1ccccc1F)Nc1nc(-c2ccccn2)cs1`, the activity change was -84.1% (active).
`CC(NC(=O)c1ccco1)C(=O)Nc1nc(-c2ccccn2)cs1` (configuration not stated) was tested, and the activity change was -83.1% (active).
In the case of `O=C(CN1C(=O)C2C3C=CC(C3)C2C1=O)Nc1nc(-c2ccccn2)cs1` (configuration not stated), the activity change is reported as -80.4% (active).
For `Cc1cc([N+](=O)[O-])c(NC2CCCCC2)c([N+](=O)[O-])c1`, the activity change was -69.3% (active).
